Consider three compounds from PubChem BioAssay (EPA / NIEHS).

The structures appear in SMILES notation. Active and inactive are the calls of the source. How the source made its calls: active means hit-call score of the fitted dose curve at least 0.9, where 1 is the maximum; inactive means score below 0.9.

Conditions in all cases: mRNA level, 48 h; actives raise or lower the signal
Read-out in assay [1]: Bcl-2 (BID) gene, BID (gene 637)
In words: LTEA_HepaRG_BID: Life Technologies and Expression Analysis (LTEA) Assay for Bcl-2 (BID) gene using HepaRG (AID 2283476). In a few lines: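 Gene expression by qRT-PCR in HepaRG cells after 48 h exposure, duplicate wells, eight half-log concentrations topping at 100 uM in 0.5% DMSO. Normalized to ACTB, GAPDH, POLR2A; bidirectional fitting relative to DMSO.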

Read-out in another assay: Caspase-3 (Homo sapiens) (UniProt P42574)
The assay can be described thus: LTEA_HepaRG_CASP3: Life Technologies and Expression Analysis (LTEA) Assay for cysteine-aspartic acid protease (CASP3) using HepaRG (AID 2283477). In a few lines: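 In HepaRG liver cells dosed for 48 h at up to 100 uM (eight-point, duplicate), CASP3 expression changes are scored by qRT-PCR. Activity is fitted in both directions with 0.5% DMSO as baseline.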

Read-out in assay [2]: Cytochrome P450 (CYP24A1), CYP24A1 (gene 1591)
The assay can be described thus: LTEA_HepaRG_CYP24A1: Life Technologies and Expression Analysis (LTEA) Assay for Cytochrome P450 (CYP24A1) using HepaRG (AID 2283478). The procedure, abridged: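 Human liver HepaRG cultures receive each chemical for 48 h across an eight-point half-log series topping at 100 uM in 0.5% DMSO. Induction or suppression of CYP24A1 mRNA is scored relative to vehicle after housekeeping-gene normalization.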

Read-out in assay [3]: Cytochrome P450 (CYP1A2), CYP1A2 (gene 1544)
In words: LTEA_HepaRG_CYP1A2: Life Technologies and Expression Analysis (LTEA) Assay for Cytochrome P450 (CYP1A2) using HepaRG (AID 2283479). In a few lines:
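Assesses CYP1A2 mRNA in human HepaRG liver cells after 48 h chemical exposure at up to 100 uM. Values come from qRT-PCR with bidirectional curve fitting relative to DMSO.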

Read-out in assay [4]: cysteine-aspartic acid protease (CASP8), CASP8 (gene 841)
In words: LTEA_HepaRG_CASP8: Life Technologies and Expression Analysis (LTEA) Assay for cysteine-aspartic acid protease (CASP8) using HepaRG (AID 2283480). The procedure, abridged:
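Differentiated HepaRG cells in serum-free induction medium, 48 h exposure, eight-point half-log series from 100 uM in 0.5% DMSO, duplicates. CASP8 mRNA by qRT-PCR, normalized to ACTB, GAPDH, POLR2A; bidirectional fit versus DMSO.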

Read-out in assay [5]: Cytochrome P450 (CYP2B6), CYP2B6 (gene 1555)
In words: LTEA_HepaRG_CYP2B6: Life Technologies and Expression Analysis (LTEA) Assay for Cytochrome P450 (CYP2B6) using HepaRG (AID 2283481). The procedure, abridged: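 Using 48 h treatment of HepaRG cells in serum-free induction medium, concentrations spanned half-log steps from 100 uM in 0.5% DMSO vehicle. CYP2B6 mRNA induction or loss is scored by qRT-PCR against DMSO.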

Read-out in assay [6]: Cytochrome P450 2C19 (Homo sapiens) (UniProt P33261)
In words: LTEA_HepaRG_CYP2C19: Life Technologies and Expression Analysis (LTEA) Assay for CYP2C19 using HepaRG (AID 2283482). In a few lines:
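Human HepaRG liver cells received test chemicals for 48 h (highest 100 uM, half-log dilutions in 0.5% DMSO). CYP2C19 mRNA induction or loss is read by multiplexed qRT-PCR and fitted in both directions versus vehicle.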

Read-out in the next assay: CYP2C8 (gene 1558)
In words: LTEA_HepaRG_CYP2C8: Life Technologies and Expression Analysis (LTEA) Assay for CYP2C8 using HepaRG (AID 2283483). In a few lines:
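Differentiated HepaRG cells in serum-free induction medium exposed 48 h in duplicate to 8 half-log concentrations from 100 uM in 0.5% DMSO. CYP2C8 mRNA by qRT-PCR normalized to ACTB, GAPDH, POLR2A; bidirectional fit versus DMSO.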

Read-out in another assay: CYP2C9 (gene 1559)
The assay can be described thus: LTEA_HepaRG_CYP2C9: Life Technologies and Expression Analysis (LTEA) Assay for CYP2C9 using HepaRG (AID 2283484). In a few lines: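 Differentiated human HepaRG cells in serum-free induction medium were exposed 48 h to chemicals in 8-point half-log series from 100 uM (0.5% DMSO), in duplicate. CYP2C9 mRNA was measured by qRT-PCR, normalized to ACTB/GAPDH/POLR2A, with bidirectional fitting versus DMSO.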

Read-out in a further assay: CYP2E1 (gene 1571)
The assay can be described thus: LTEA_HepaRG_CYP2E1: Life Technologies and Expression Analysis (LTEA) Assay for CYP2E1 using HepaRG (AID 2283485). The procedure, abridged: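 HepaRG cells, plated 48 h, then exposed 48 h in serum-free induction medium to eight half-log concentrations from 100 uM in 0.5% DMSO, duplicate. CYP2E1 mRNA by qRT-PCR, normalized to ACTB/GAPDH/POLR2A; bidirectional fit versus DMSO.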

Read-out in a further assay: CYP4A11 (gene 1579)
In words: LTEA_HepaRG_CYP4A11: Life Technologies and Expression Analysis (LTEA) Assay for CYP4A11 using HepaRG (AID 2283486). In a few lines:
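Readout is CYP4A11 mRNA induction or suppression (qRT-PCR, ACTB/GAPDH/POLR2A normalization) in human HepaRG cells after 48 h chemical treatment, concentrations to 100 uM in 0.5% DMSO, fitted bidirectionally against vehicle.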

Read-out in assay [7]: Cytochrome P450 3A4 (Homo sapiens) (UniProt P08684)
In words: LTEA_HepaRG_CYP3A4: Life Technologies and Expression Analysis (LTEA) Assay for CYP3A4 using HepaRG (AID 2283487). In a few lines:
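Differentiated HepaRG cells in serum-free induction medium exposed in duplicate for 48 h to 8 half-log concentrations up to 100 uM in 0.5% DMSO. CYP3A4 mRNA measured by qRT-PCR normalized to ACTB, GAPDH and POLR2A; bidirectional fit versus DMSO.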

Read-out in assay [8]: DNA damage-inducible transcript 3 (DDIT3), DDIT3 (gene 1649)
In words: LTEA_HepaRG_DDIT3: Life Technologies and Expression Analysis (LTEA) Assay for DNA damage-inducible transcript 3 (DDIT3) using HepaRG (AID 2283488). The procedure, abridged:
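HepaRG cells, 48 h after plating, exposed 48 h in serum-free induction medium to 8 half-log concentrations up to 100 uM in 0.5% DMSO, in duplicate. DDIT3 mRNA measured by TaqMan qRT-PCR, normalized to ACTB, GAPDH and POLR2A. Fitted bidirectionally against DMSO.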

Read-out in assay [9]: Pro-epidermal growth factor (Homo sapiens) (UniProt P01133)
The assay can be described thus: LTEA_HepaRG_EGF: Life Technologies and Expression Analysis (LTEA) Assay for Epidermal growth factor (EGF) using HepaRG (AID 2283489). In a few lines: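 EGF expression changes in human HepaRG cells are scored by bidirectional fitting relative to 0.5% DMSO controls. Chemicals are tested at eight half-log concentrations up to 100 uM for 48 h in serum-free induction medium.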

Read-out in assay [10]: Early growth response protein 1 (EGR1) transcription factor, EGR1 (gene 1958)
The assay can be described thus: LTEA_HepaRG_EGR1: Life Technologies and Expression Analysis (LTEA) Assay for Early growth response protein 1 (EGR1) transcription factor using HepaRG (AID 2283490). The procedure, abridged: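 Differentiated HepaRG cells in serum-free induction medium exposed 48 hours, duplicate, to 8 half-log concentrations up to 100 uM in 0.5% DMSO. EGR1 mRNA measured by TaqMan qRT-PCR, normalized to ACTB, GAPDH, POLR2A; bidirectional fit versus DMSO.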

Read-out in assay [11]: Ezrin (EZR), EZR (gene 7430)
In words: LTEA_HepaRG_EZR: Life Technologies and Expression Analysis (LTEA) Assay for Ezrin (EZR) using HepaRG (AID 2283491). In a few lines: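 Differentiated human HepaRG cells, 48 h after plating, were exposed in serum-free induction medium for 48 hours to eight half-log concentrations up to 100 uM in 0.5% DMSO. EZR mRNA was measured by TaqMan qRT-PCR, normalized to ACTB, GAPDH and POLR2A, and fitted bidirectionally against DMSO.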

Read-out in assay [12]: Cytochrome P450 3A7 (Homo sapiens) (UniProt P24462)
In words: LTEA_HepaRG_CYP3A7: Life Technologies and Expression Analysis (LTEA) Assay for CYP3A7 using HepaRG (AID 2283492). In a few lines:
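Cells were thawed, plated, cultured 48 h, then treated for a further 48 h with chemicals (eight-point half-log series from 100 uM, 0.5% DMSO). RNA was isolated and CYP3A7 expression quantified by qRT-PCR normalised to ACTB, GAPDH and POLR2A.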

Read-out in another assay: CYP3A5 (gene 1577)
The assay can be described thus: LTEA_HepaRG_CYP3A5: Life Technologies and Expression Analysis (LTEA) Assay for CYP3A5 using HepaRG (AID 2283493). In a few lines: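 HepaRG cells, plated 48 h then in serum-free induction medium, dosed in duplicate for 48 h with eight half-log concentrations up to 100 uM in 0.5% DMSO. Gene mRNA by Fluidigm TaqMan qRT-PCR, normalized to ACTB, GAPDH, POLR2A.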

Read-out in assay [13]: Cytochrome P450 4A22 (Homo sapiens) (UniProt Q5TCH4)
In words: LTEA_HepaRG_CYP4A22: Life Technologies and Expression Analysis (LTEA) Assay for Cytochrome P450 4A22 (CYP4A22) using HepaRG (AID 2283495). The procedure, abridged:
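Cryopreserved HepaRG cells, plated and cultured 48 h, then switched to serum-free induction medium and treated 48 h (duplicates, up to 100 uM, half-log steps, 0.5% DMSO). Expression change of CYP4A22 was fitted bidirectionally against vehicle.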

Read-out in assay [14]: Fatty Acid-Binding Protein 1 (FABP1), FABP1 (gene 2168)
The assay can be described thus: LTEA_HepaRG_FABP1: Life Technologies and Expression Analysis (LTEA) Assay for Fatty Acid-Binding Protein 1 (FABP1) using HepaRG (AID 2283494). The procedure, abridged:
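Differentiated human HepaRG cells exposed 48 h in serum-free induction medium to eight half-log concentrations up to 100 uM (0.5% DMSO), duplicate. FABP1 mRNA by qRT-PCR, normalised to ACTB, GAPDH, POLR2A; bidirectional fitting against DMSO.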

Sequence of Cytochrome P450 3A4 (Homo sapiens) (P08684 whole entry, looked up): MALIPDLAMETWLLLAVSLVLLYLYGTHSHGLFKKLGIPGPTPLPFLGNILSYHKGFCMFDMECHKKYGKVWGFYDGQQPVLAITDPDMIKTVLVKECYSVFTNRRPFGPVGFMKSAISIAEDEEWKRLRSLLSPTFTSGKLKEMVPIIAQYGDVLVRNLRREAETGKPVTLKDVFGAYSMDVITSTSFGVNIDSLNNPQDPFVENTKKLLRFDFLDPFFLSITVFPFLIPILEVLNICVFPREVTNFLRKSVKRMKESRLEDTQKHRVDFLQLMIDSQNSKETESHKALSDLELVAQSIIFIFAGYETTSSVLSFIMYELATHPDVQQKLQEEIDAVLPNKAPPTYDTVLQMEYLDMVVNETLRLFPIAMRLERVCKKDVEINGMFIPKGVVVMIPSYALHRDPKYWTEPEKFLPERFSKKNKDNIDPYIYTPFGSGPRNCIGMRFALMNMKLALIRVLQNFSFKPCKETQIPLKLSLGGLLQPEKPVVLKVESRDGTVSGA
Sequence of Cytochrome P450 3A7 (Homo sapiens) (P24462 whole entry, looked up): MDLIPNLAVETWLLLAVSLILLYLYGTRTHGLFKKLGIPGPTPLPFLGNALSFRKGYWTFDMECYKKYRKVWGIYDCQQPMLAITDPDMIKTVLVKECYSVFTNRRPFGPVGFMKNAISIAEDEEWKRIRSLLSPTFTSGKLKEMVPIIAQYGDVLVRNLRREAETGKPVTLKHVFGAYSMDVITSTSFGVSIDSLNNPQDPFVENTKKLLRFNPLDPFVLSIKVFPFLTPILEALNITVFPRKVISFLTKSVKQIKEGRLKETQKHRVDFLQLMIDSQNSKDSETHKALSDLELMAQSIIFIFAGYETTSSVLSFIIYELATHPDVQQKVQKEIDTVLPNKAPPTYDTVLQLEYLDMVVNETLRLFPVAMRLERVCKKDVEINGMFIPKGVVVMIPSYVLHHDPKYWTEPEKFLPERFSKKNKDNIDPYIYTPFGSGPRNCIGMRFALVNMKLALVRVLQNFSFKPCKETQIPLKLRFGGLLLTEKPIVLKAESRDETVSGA
Sequence of Caspase-3 (Homo sapiens) (P42574 whole entry, looked up): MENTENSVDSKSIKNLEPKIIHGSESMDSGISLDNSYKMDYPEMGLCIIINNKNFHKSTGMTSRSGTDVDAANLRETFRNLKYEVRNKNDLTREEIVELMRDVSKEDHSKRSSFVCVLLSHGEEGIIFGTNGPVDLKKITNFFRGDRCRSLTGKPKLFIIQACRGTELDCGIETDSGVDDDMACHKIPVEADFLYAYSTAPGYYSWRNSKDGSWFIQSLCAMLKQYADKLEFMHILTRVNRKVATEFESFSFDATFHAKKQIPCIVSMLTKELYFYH
Sequence of Cytochrome P450 2C19 (Homo sapiens) (P33261 whole entry, looked up): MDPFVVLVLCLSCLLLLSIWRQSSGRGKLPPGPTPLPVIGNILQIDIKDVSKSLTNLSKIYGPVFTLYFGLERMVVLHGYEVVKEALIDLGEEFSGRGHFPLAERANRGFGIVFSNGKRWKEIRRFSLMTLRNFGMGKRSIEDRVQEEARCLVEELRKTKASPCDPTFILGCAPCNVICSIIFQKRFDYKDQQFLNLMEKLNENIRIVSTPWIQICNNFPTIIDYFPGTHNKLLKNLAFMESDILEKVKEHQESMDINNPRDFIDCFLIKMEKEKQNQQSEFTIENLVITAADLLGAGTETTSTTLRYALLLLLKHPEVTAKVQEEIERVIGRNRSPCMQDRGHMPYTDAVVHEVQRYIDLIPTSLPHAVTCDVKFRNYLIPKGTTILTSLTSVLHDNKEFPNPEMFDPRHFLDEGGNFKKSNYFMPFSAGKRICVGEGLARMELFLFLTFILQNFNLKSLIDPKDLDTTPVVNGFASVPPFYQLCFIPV

Regarding `COc1ccc(C(=CC(=O)N2CCOCC2)c2ccc(Cl)cc2)cc1OC`, the call (in assay [1]; with Caspase-3 (Homo sapiens); in assay [2]; in assay [3]; in assay [4]; with CYP2C9 (gene 1559)) was inactive. For the same compound, the compound was called inactive (in [8]; in [9]; in [10]; in assay [11]; in assay [12]; with CYP3A5 (gene 1577)). Also, the AC50 (as a rule, the concentration giving half of the maximal activity seen) in assay [5] is 0.00252 µM (active); in assay [6], 10.4 µM (active); with CYP2C8 (gene 1558), 10.4 µM (active); with CYP2E1 (gene 1571), 15.3 µM (active); with CYP4A11 (gene 1579) it was 59 µM (active); in assay [7], 9.63 µM (active). Moreover, the AC50 in [13] was 50 µM (active).
`CCOC(=O)COc1cc(-c2nn(C)c(OC(F)F)c2Cl)c(F)cc1Cl`: the compound was classed as inactive (in [1]; with Caspase-3 (Homo sapiens); in assay [2]; in assay [3]; in [4]; with CYP4A11 (gene 1579)). For the same compound, the result (in [8]; in assay [9]; in assay [10]; in assay [11]; with CYP3A5 (gene 1577); in assay [14]) was inactive. Moreover, the compound was called inactive in assay [13]. The AC50 is 63.5 µM (active) in assay [5]; 50 µM (active) in assay [6]; 50 µM (active) in the assay with CYP2C8 (gene 1558); 16.3 µM (active) with CYP2E1 (gene 1571); 22.8 µM (active) in assay [7]; 30.1 µM (active) in [12].
As for `CCOP(=S)(OCC)Oc1ccc([N+](=O)[O-])cc1`, the compound was classed as inactive (in assay [1]; in the assay with Caspase-3 (Homo sapiens); in assay [2]; in assay [4]; with CYP2C8 (gene 1558); with CYP2C9 (gene 1559)). For the same compound, the compound was classed as inactive (with CYP4A11 (gene 1579); in assay [8]; in assay [9]; in assay [10]; in assay [11]; with CYP3A5 (gene 1577)). The outcome in assay [13] was inactive. In addition, the half-maximal activity concentration (AC50) in assay [3] was 15.1 µM (active); in [5], 0.636 µM (active); in assay [6] it was 9.2 µM (active); in the assay with CYP2E1 (gene 1571) it was 7.92 µM (active); in assay [7] it was 8.92 µM (active); in assay [12], 6.02 µM (active).
